# D2 PAM-1: HTS Assay for Positive Allosteric Modulators of the Human D2 Dopamine Receptor: Primary Screen for Potentiators | D(2) dopamine receptor (Homo sapiens), P14416 | HEK293 T-REx D2, calcium flux, EC20 dopamine potentiation | potentiation, % at 10 µM | 0.34% of 340,000 active | AID 485347, 2010;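 active means potentiation over 3 SD above the plate norm, cut at about 30% in these data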; further: 0% is about no effect
# Target sequence (P14416 whole entry, looked up): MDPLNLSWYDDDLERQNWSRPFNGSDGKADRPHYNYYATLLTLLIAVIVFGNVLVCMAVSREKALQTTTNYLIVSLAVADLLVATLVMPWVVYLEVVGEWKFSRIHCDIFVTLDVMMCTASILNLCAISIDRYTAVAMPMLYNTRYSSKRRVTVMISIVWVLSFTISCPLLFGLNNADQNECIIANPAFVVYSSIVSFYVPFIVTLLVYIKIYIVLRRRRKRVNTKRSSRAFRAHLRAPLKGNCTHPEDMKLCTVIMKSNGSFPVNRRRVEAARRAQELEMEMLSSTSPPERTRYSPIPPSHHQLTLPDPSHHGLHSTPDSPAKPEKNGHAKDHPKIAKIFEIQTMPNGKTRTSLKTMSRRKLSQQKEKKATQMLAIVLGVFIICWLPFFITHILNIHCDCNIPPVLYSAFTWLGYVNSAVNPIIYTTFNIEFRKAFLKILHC
#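 Primary screen. Calcium kinetics in induced HEK293 T-REx D2 cells: compound pre-addition 180 s, EC20 dopamine, 180 s more.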
# D2 PAM-2: Beta-Arrestin HTS for Positive Allosteric Modulators of the Human D2 Dopamine Receptor: Potentiators; potentiation, % (test concentration not listed); DiscoveRx D2 beta-arrestin cells, luminescence, 90 min; 100% = 57 uM dopamine signal; 0.23% of 360,000 active; AID 624464, 2012; in the data active means potentiation above about 50%; inconclusive means mostly about 30% to 49%
#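 D2 cells co-treated with compound plus 50 nM dopamine (EC20) for 90 min at 37 deg C to detect potentiation. Beta-arrestin recruitment was read as enzyme-fragment luminescence after 1 h at ambient temperature. Full response was set by 57 uM dopamine.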
# D2 ag-1: HTS Assay for Allosteric Agonists of the Human D2 Dopamine Receptor: Primary Screen for Agonists. D(2) dopamine receptor (Homo sapiens), P14416. HEK293 T-REx D2 cells, calcium flux agonist mode. activation, % at 2 µM. 0.53% of 340,000 active;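 active means activation over 3 SD above normal in the single-dose calcium agonist read, cut at about 30% in these data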; further: 0% is about no effect
#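 Tetracycline-induced HEK293 T-REx cells with force-coupled D2 receptor, plated overnight at 30 C, loaded with no-wash calcium dye. After a 10 s baseline, compound was pin-added and calcium flux read kinetically for 180 s; calcium rises flagged agonists.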
# D2 antagonist: HTS Assay for Allosteric Antagonists of the Human D2 Dopamine Receptor: Primary Screen for Antagonists; D(2) dopamine receptor (Homo sapiens), P14416; HEK293 TREx D2 cells, calcium flux, dopamine EC80; inhibition, % at 10 µM; 2% of 340,000 active; in the data active means inhibition above about 30%; inactive means below that, where a call was filed; further: 0% is about no effect
#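 Measurement of antagonist activity uses fluorescent calcium dye in inducible HEK293 T-REx D2 cells: 10 s baseline, compound addition with 180 s read, EC80 dopamine addition with a further 180 s read.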
# D2 ag-2: Beta-Arrestin HTS for Positive Allosteric Modulators of the Human D2 Dopamine Receptor: Agonists | AID 624465, 2012 | activation, % (no concentration beside the values) | DiscoveRx PathHunter D2 beta-arrestin, luminescence, 90 min; 100% = 57 uM dopamine signal | D(2) dopamine receptor (Homo sapiens), P14416 | 0.084% of 360,000 active; in the data active means activation above about 40%; inconclusive means between about 15% and that limit
#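 Agonist mode: compounds alone added to overnight-plated D2 PathHunter cells for 90 min at 37 C, with 57 uM final dopamine (EC100) defining full response. Beta-arrestin recruitment detected by chemiluminescent reagent, read after 1 h at ambient temperature.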
# The depositor's hits bear a star; ? = inconclusive; . = no result given. Hits are enriched below; roughly 2.4% of the tested compounds scored in any of these assays.
SMILES,D2 PAM-1,D2 PAM-2,D2 ag-1,D2 antagonist,D2 ag-2
Cc1[nH]c2ccccc2c1/C=N/Nc1ccc([N+](=O)[O-])cc1,-2,-17,22,20,-12
Cc1nc(-c2cc(C#N)c(=O)[nH]c2C)cs1,0,0,1,8,0
O=C1Nc2ccccc2/C1=C/c1ccccc1Cl,-1,-11,-1,4,-2
COc1cc(CNCCCN2CCOCC2)ccc1OCC(=O)NC(C)(C)C,2,-3,9,1,-2
COCC(=O)Nc1ccc(OC)c(Cl)c1,2,-7,0,37*,-3
O=C(CN1CCOCC1)Nc1ncc(Cc2cccc3ccccc23)s1,3,7,0,42*,3
CCN(Cc1ccccc1)C(=O)C1CCN(Cc2ccc(SC)cc2)CC1,-7,-22,0,81*,4
Cc1ccc(NC(=O)c2nc[nH]c2C(=O)N2CCc3ccccc3C2)cc1,-25,-21,0,63*,-3
O=C(Cn1cc([N+](=O)[O-])cn1)N1CCc2ccccc21,-5,-7,1,-6,-2
CC(=O)Nc1cc(-c2ccccc2)ccc1O,8,1,1,-2,-2
O=C(Nc1ncc(S(=O)(=O)c2ccc([N+](=O)[O-])cc2)s1)c1cccc2ccccc12,-3,62*,26,9,-2
COc1ccc(NC(=O)CCN=C2NS(=O)(=O)c3ccccc32)cc1S(=O)(=O)N(C)C,4,-5,0,-9,3
CC12C=CC(=O)C=C1CCC1C2C(O)CC2(C)C1CCC2(O)C(=O)CO (stereo not given),.,-1,.,.,1
COc1ccc(-c2c(NC(=O)CC(C)C)n(C)c3ccccc3c2=O)cc1OC,-11,-3,0,3,0
O=C(Nc1cccnc1)C1COc2ccccc2O1 (stereo not given),41*,-16,0,20,-2
C[C@@H]1CN([C@H](C)CO)C(=O)CCCn2cc(nn2)CO[C@H]1CN(C)C(=O)Cc1ccccc1,.,-19,.,.,-5
CC(=O)Nc1ccc(N(C(=O)c2ccco2)C(C(=O)NC2CCCC2)c2ccncc2)cc1 (stereo not given),0,-10,0,4,-15
CN(C)CCCN1c2ccccc2CCc2ccccc21,-29,-38,-2,60*,-7
C=C(C)c1cccc(C(C)(C)NC(=O)N2CCN(c3ccccn3)CC2)c1,-4,-3,5,31*,1
CCCCS(=O)(=O)CC(COc1ccccc1)OC(=O)c1ccccc1 (stereo not given),1,-6,1,35*,-3
CCOc1ccc(-c2nnc3n2N=C(c2ccc(OC)cc2)CS3)cc1,9,-2,1,19,1
CC(OC(=O)/C=C/c1cccs1)C(=O)NC1CCCCC1C (stereo not given),9,4,0,8,-3
CCOc1ccc(N(CC(=O)NCc2ccc(OC)cc2)S(=O)(=O)c2c(C)[nH]c(=O)[nH]c2=O)cc1,14,-1,0,.,9
O=C(NCCCN1CCCCC1)c1ccc(CS(=O)c2ccc(F)cc2)o1 (stereo not given),-4,-4,1,32*,-2
Cc1cc(=O)oc2cc(NC(=O)C(C)Oc3ccc(F)cc3)ccc12 (stereo not given),0,-33,0,35*,-3
SMILES,D2 PAM-1,D2 PAM-2,D2 ag-1,D2 antagonist,D2 ag-2
OC(COCc1cccs1)CN1CCCCCC1 (stereo not given),30,-28,-1,-3,1
Cc1ccc(OCCCCN2CCCC(C)C2)c([N+](=O)[O-])c1 (stereo not given),-30,-23,-1,91*,-1
COc1cccc(NC(=O)C2CCCN(c3ncnc4onc(-c5ccc(F)cc5)c34)C2)c1 (stereo not given),4,.,1,.,.
O=C(NC1CCSC1=O)c1cccc(C(=O)NC2CCSC2=O)c1 (stereo not given),-4,-23,1,42*,-2
Cc1cc(C)cc(C(=O)n2nc(C)c(S(=O)(=O)N3CCCCCC3)c2C)c1,3,.,-2,.,.
CC(C)c1ccc(NC(=O)C2CC3CCC2C3)cc1 (stereo not given),-4,-2,0,11,0
COc1ccc(-c2cc3c(=O)n(CC(=O)NCCCN4CCN(Cc5ccccc5)CC4)ncn3n2)cc1,-32,-18,1,37*,-7
CC(=O)N1CCC(O)(c2ccc3c(c2)OCO3)CC1,15,-2,2,-7,-4
CCOC(=O)CCn1c(=O)c2cccn2c2cccnc21,-10,.,0,.,.
COc1ccc(-n2c(Cc3cc(=O)[nH]c(=O)[nH]3)nnc2SCC(=O)Nc2cc(C(F)(F)F)ccc2Cl)cc1,-20,-15,-1,41*,-3
COc1cccc(NC(=O)[C@H](CC(C)C)NC(=O)N2CCn3c2nc2ccccc23)c1,1,-14,1,-2,0
COc1ccc(NS(=O)(=O)c2cccc(NC(=O)NC3CCCCC3)c2)cc1,-8,-11,0,-10,-3
COc1cccc(N2CCN(C(=O)c3cc4c(OC)c(OC)c(OC)cc4[nH]3)CC2)c1,-12,-9,1,38*,2
Cc1cccc(C(=O)NC2CC3CCCC(C2)N3Cc2ccccc2)c1 (stereo not given),-18,-10,0,81*,-4
COCCN(C(=O)c1ccccc1)c1nnc(-c2cccnc2)s1,8,-1,0,48*,-3
CCOC(=O)C(CC(=O)O)NCc1ccco1 (stereo not given),12,-7,1,7,-3
CCC(C(=O)OCC(=O)C1(O)CCC2C3CCC4=CC(=O)CCC4(C)C3C(O)CC21C)C(C)C (stereo not given),.,56*,.,.,9
COc1ccccc1C(=O)NC1CC2CCC(C1)N2Cc1ccccc1 (stereo not given),-32,-5,-1,89*,1
CSC1=NSC2=NC(=O)/C(=C/c3coc4ccc(O)cc4c3=O)C(=N)N12,1,28,48*,-5,7
COC(=O)CCCCCNc1ccc(C(=O)OC)cc1N,-34,8,37*,-5,-1
COc1ccc(N2CCN(C(=O)C3Cc4ccccc4N3C(C)=O)CC2)cc1 (stereo not given),2,.,2,.,.
COc1ccc(Cn2c(=O)[nH]c3cc(C(=O)NC4CCN(Cc5ccccc5)CC4)ccc32)cc1,-24,-24,0,75*,2
O=C(c1ccc2noc(-c3ccccc3)c2c1)N1CCN(c2ccccc2)CC1,-4,72*,0,-3,?
CCOc1ccc(S(=O)(=O)N(C)CC(=O)NCc2ccco2)cc1,.,-3,-3,6,0
COc1ccc(CCNC(=O)c2cn(C)c3ccc(S(=O)(=O)N(C)C)cc3c2=O)cc1OC,7,.,0,.,.
CN(CCn1ccnc1)Cc1cn(Cc2ccccc2)nc1-c1ccc2c(c1)OCO2,-4,-4,-1,7,-1

# High-throughput results as filed in PubChem BioAssay.
